From PubChem
NALP1 inh = NALP1 inhibition; S. cerevisiae NALP1/ASC/caspase-1 growth, X-gal OD620, 72 h; inhibition, % at 10 µM; 280,000 compounds, 0.61% hits; AID 2071; in the data active = inhibition mostly above about 24%, no sharp cut-off; inactive = mostly below about 32%
pCIP destab = p/CIP protein destabilization | decrease of EGFP signal, % at 10 µM | F442A p/CIP-EGFP cells, EGFP fluorescence, 16 h | Q05BA5 | 290,000 compounds, 0.01% hits;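 active = EGFP signal decrease of at least 30% at 10 µM or well 3 SD below plate mean, unless failing retest; inactive = the rest, including hits failing retest or dose response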
Target sequence (Q05BA5 1-1403): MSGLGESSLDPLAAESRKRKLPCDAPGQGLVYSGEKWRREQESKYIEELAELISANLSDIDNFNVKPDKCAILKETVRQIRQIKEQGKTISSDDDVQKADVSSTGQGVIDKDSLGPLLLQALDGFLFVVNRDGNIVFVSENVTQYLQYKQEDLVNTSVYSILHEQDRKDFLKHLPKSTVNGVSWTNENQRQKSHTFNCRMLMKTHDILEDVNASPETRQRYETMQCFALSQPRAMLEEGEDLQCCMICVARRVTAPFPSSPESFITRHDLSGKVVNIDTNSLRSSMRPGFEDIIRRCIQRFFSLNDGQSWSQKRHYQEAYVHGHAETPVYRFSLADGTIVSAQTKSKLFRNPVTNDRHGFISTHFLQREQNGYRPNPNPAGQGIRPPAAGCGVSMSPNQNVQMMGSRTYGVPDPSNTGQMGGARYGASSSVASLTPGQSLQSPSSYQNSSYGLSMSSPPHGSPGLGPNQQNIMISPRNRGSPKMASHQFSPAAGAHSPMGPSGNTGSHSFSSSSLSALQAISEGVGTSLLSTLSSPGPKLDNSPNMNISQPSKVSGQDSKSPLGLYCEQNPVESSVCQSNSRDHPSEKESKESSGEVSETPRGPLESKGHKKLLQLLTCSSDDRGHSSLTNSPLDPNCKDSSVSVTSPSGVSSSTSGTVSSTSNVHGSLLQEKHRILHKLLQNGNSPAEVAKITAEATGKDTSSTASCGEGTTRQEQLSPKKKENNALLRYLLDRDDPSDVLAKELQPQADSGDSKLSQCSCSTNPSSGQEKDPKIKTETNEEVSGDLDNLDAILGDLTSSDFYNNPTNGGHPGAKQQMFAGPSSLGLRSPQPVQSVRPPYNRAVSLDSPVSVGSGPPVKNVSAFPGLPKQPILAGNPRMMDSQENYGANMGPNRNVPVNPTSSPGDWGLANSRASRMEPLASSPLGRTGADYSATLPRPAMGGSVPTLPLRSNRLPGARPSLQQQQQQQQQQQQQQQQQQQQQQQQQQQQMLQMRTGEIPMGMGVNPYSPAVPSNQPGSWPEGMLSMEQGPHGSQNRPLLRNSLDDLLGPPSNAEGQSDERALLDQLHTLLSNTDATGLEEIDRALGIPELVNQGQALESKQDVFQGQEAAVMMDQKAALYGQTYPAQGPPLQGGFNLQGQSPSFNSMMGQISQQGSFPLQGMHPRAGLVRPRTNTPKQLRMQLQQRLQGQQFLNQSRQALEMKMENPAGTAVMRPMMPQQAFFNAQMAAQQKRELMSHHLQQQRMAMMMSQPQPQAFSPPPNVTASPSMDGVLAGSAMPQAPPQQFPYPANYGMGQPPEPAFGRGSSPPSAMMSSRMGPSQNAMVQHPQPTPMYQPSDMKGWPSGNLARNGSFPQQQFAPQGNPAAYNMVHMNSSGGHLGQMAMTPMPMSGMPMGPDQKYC
HSF1 activator = increases HSF-1 driven luciferase reporter signal | 300,000 compounds, 1.7% hits | activation, % at 9 µM | NIH3T3-HGL HSF-1 luciferase reporter, MG132, 8 h; 100% = twice DMSO control signal | AID 504408;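 active = mean replicate activation of at least 50% with a set share of replicates each reaching 50%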;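 also: 0% = median of the neutral control wells and 100% = twice that signal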
Hsp70 act = transcriptional activators of Hsp70; HeLa Hsp70 promoter luciferase reporter, luminescence; scaled: vehicle 0, proteasome-inhibitor control 100%; activation, % at 10 µM; 200,000 compounds, 0.04% hits;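 active = activation above the mean across all tested compounds plus 3 SD, cutoff set per campaign, cut at about 5.5% in these data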;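 also: 100% = MG132 at 30 µM as the positive control and 0% = DMSO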
HSF1 inhib = HSF1 inhibition; activity change, negative = inhibition, % at 7.5 µM (by protocol); 300,000 compounds, 0.77% hits; NIH3T3-HGL HSE-luciferase, MG132-induced, luminescence 8 h; stronger effect = lower value; AID 2098;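 active = more than half of replicate wells show activity change below -50%, luminescence cut by over half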;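 also: luciferase reports HSF-1 transcriptional activity via heat shock element; 0% = median of DMSO wells and -100% = zero luminescence signal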
HSP90 refold inh = inhibitors of HSP90 luciferase refolding in rabbit reticulocyte lysate. luciferase refolding luminescence, 3 h. inhibition, % at 5.6 µM. 290,000 compounds, 0.91% hits;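 active = inhibition above the screen-wide mean plus 3 SD, computed separately per campaign, cut at about 16% in these data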;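 also: 0% = DMSO wells and 100% = 60 µM geldanamycin wells; inhibitors lower the luminescence because luciferase stays unfolded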
An asterisk follows results filed as active; x = no result shown. The list is not random: actives were taken first. Their share in the collection is about 3.8%.

SMILES | NALP1 inh | pCIP destab | HSF1 activator | Hsp70 act | HSF1 inhib | HSP90 refold inh
NC(=O)c1nsc(C(=O)N(c2ccccc2)C(C(=O)NCC2CCCO2)c2cccs2)c1N (stereo not drawn) | -3 | 11 | 73* | 0 | 41 | 9
COc1ccccc1-c1cc(C(F)(F)F)nc(S(=O)(=O)CCCC(=O)Nc2cccnc2Cl)n1 | -7 | -16 | x | 0 | x | 3
O=C(CCc1nnc2ccc(N3CCC4(CC3)OCCO4)nn12)NCc1ccc(F)cc1 | 1 | -8 | -77 | x | -72* | 1
COCOc1cc(O)c(C(=O)/C=C/c2ccccc2)c(OCOC)c1 | x | x | 155* | x | 151 | x
COc1ccc(NS(=O)(=O)c2ccc3ccccc3c2)c2ncccc12 | -11 | 1 | 393* | x | 311 | 11
COc1cccc(NC(=S)N2CCN(S(C)(=O)=O)CC2)c1 | -9 | -9 | x | x | x | -3
O=C(COC(=O)/C=C/c1cccc([N+](=O)[O-])c1)NCc1ccco1 | 1 | -10 | 200* | 0 | 181 | 2
Nc1ccccc1Nc1ccc([N+](=O)[O-])cc1[N+](=O)[O-] | 17 | -11 | 60* | 1 | 18 | -1
CCCCOc1ccc(C(=O)Nc2cc(C)c(OCC(=O)N3CCOCC3)c(C)c2)cc1 | 2 | -6 | 4 | 0 | 3 | -3
O=S(=O)(Nc1ccncc1)c1ccccc1 | -25 | 1 | -5 | 0 | -2 | 3
Cc1cc(C)c2c(n1)sc1c(=O)[nH]c(SCc3ccccc3)nc12 | 32 | -7 | -91 | 0 | -89* | -1
Cn1nccc1C(=O)N1CCOCC1 | 16 | 6 | -12 | x | -4 | -1
O=C1c2cccnc2Oc2ccc(Cl)cc2N1Cc1ccc(F)cc1 | 31 | -5 | -84 | 0 | -79* | 3
COc1cc(-c2nc3cnccn3c2Nc2ccccc2)ccc1O | 9 | 3 | 56* | 0 | 24 | 2
O=c1oc2ccccc2cc1-c1cn2ccccc2n1 | 14 | -12 | -15 | -1 | -9 | 56*
O=C1NCC2=C1C(c1ccc(Br)cc1)Nc1ccccc1N2 (stereo not drawn) | 5 | -1 | 51* | 0 | 28 | 1
Nn1c(SCc2ccc([N+](=O)[O-])cc2)nc2ccccc2c1=O | 21 | -13 | 55* | x | 20 | 2
Cc1ccn2cc(-c3ccc(NC(=O)c4ccco4)cc3)nc2c1 | 46* | 0 | 36 | 0 | 12 | -1
CC(C)Nc1nc(Cl)nc(N(C#N)CN2C(=O)c3ccccc3C2=O)n1 | 33 | -11 | 204* | 0 | 153 | 0
Cc1ccc(NN2C(=O)C=C(c3ccc(Cl)cc3)C2=O)cc1 | 7 | -2 | 60* | 0 | 47 | -2
COc1cccc(/C=N/Nc2nnc(C)n2N)c1OCc1ccccc1Cl | 15 | -4 | 31 | 0 | 31 | 0
Cc1ccc(-c2ccc(/C=C/C(=O)c3ccccc3)o2)cc1 | x | -10 | 76* | 0 | 55 | -2
Cc1cc(NC(=O)CCN2C(=O)/C(=C/c3ccccc3Cl)SC2=S)no1 | 22 | -13 | 54* | 0 | 11 | 2
O=C(CN1C(=O)c2ccc([N+](=O)[O-])cc2C1=O)Nc1ccccc1N1CCCC1 | x | x | -2 | x | 8 | x
COC(=O)/C=C1\N/C(=N\c2nc(C)cc(C)n2)N(c2ccc(Cl)cc2)C1=O | 4 | -10 | 18 | x | 0 | 4
SMILES | NALP1 inh | pCIP destab | HSF1 activator | Hsp70 act | HSF1 inhib | HSP90 refold inh
CCOc1cccc(CN2CCN(Cc3ccc(C)o3)C(CCO)C2)c1O (stereo not drawn) | -11 | -16 | 13 | 1 | 1 | -1
Cc1c(C(=O)OCC2CCCO2)[nH]c2c1C(=O)CC(c1ccco1)C2 (stereo not drawn) | 7 | -6 | 57* | 0 | 18 | -3
COc1ccc(-c2nn(-c3ccccc3)cc2/C=N/Nc2ccc(Cl)c(C(=O)O)c2)cc1OC | -6 | -5 | 12 | x | -4 | 17*
CCOc1cccc(-c2c(C(=O)N/N=C/c3ccc(C)o3)nnn2-c2nonc2N)c1 | 10 | 5 | -74 | x | -68* | -2
CCCC(=O)c1cc2c(cc1NC(=O)c1cccs1)OCCO2 | 27* | -29 | -23 | 0 | -3 | 3
CCCCN1C=CC(=C2N=c3cccc([N+](=O)[O-])c3=N2)C=C1 | 22 | -20 | -13 | 0 | -12 | 6
OCCC1CN(Cc2cccc(-n3cccn3)c2)CCN1Cc1ccccc1 (stereo not drawn) | 23 | -11 | -67 | 0 | -65* | 4
COc1cc2c(cc1OC)CN(C(=O)/C=C/c1ccccc1[N+](=O)[O-])CC2 | 15 | 5 | 45 | x | 4 | 1
CC(=O)Nc1ccc(OS(=O)(=O)c2ccccc2C)cc1 | -6 | -20 | -93 | 0 | -91* | 5
CCC(=O)N1c2ccc(S(=O)(=O)N3CCCC3)cc2CC1C (stereo not drawn) | -1 | -6 | -4 | x | -3 | 0
COc1ccccc1C(=O)NCCSCc1ccccc1Cl | 18 | 8 | 18 | x | 8 | 1
Cc1nc(NC(=O)c2csc3ccccc23)sc1C | -6 | -7 | 61* | 0 | 31 | 4
c1cnn(-c2cncc(-n3cccn3)n2)c1 | -10 | -11 | -19 | 2 | -7 | 0
CCOC(=O)c1c(S(=O)(=O)N(C)Cc2ccco2)c(C)n(C)c1C | 20 | -9 | -6 | x | -13 | -1
Cc1ccc(C)c(Cn2nnc3c(=O)[nH]c(C4CCN(C(=O)c5cccs5)CC4)nc32)c1 | -11 | -8 | 76* | 0 | 27 | 0
COc1ccc(CC(=O)Nc2ccc(-c3cn4ccccc4n3)cc2)cc1 | 21 | -19 | 184* | 1 | 126 | 1
CCOc1ccc(N2C(=O)C3C(C2=O)C3(c2ccccc2)c2ccccc2)cc1 (stereo not drawn) | 29 | -2 | -8 | 0 | -2 | 4
COc1cc(NC2c3ccccc3C(=O)N2Cc2ccccc2)cc(OC)c1OC (stereo not drawn) | x | -8 | 4 | x | 5 | 3
CCn1c(C(C#N)/C(=N\S(=O)(=O)c2cccs2)c2ccccc2)nc2ccccc21 (stereo not drawn) | 16 | 4 | -72 | 0 | -66* | -3
CCC(CO)NC(=O)c1ccccc1C(F)(F)F (stereo not drawn) | 10 | 0 | 0 | x | -5 | 1
Clc1ccc(Cn2nc(-c3ccccc3)nc2-c2ccccc2)cc1 | 24 | 2 | 53* | 0 | 38 | 0
COc1cccc(CNc2ccc(Br)cn2)c1O | 16 | 1 | 272* | 0 | 181 | 8
O=C(COc1ccc(S(=O)(=O)N2CCOCC2)cc1)Nc1ccccc1F | x | x | -2 | x | -4 | x
COc1cc2sc3ccc(C#CC4(O)CCCCC4)cc3c(=O)c2cc1OC | x | x | -59 | x | -59* | x
CCCCCCC(=O)c1c(C)[nH]c(C(=O)OCC)c1C | 7 | -7 | 53* | 1 | 29 | -2
Cc1ccnc(NS(=O)(=O)c2ccc(NC(=O)CN3C(=O)c4ccccc4S3(=O)=O)cc2)n1 | x | x | -13 | x | -2 | x
O=C(N/N=C/c1cccc(F)c1)c1csc2c1CCCC2 | -16 | 1 | 39 | 0 | 24 | -10
